Assay outcomes (PubChem BioAssay)
PriA SSB inh: inhibitors of Klebsiella pneumoniae PriA binding to SSB C-terminal tail, primary screen, biochemical, AlphaScreen. PriA–SSB C-terminal tail interaction (Klebsiella pneumoniae). AlphaScreen SSBct-PriA binding, biotinylated peptide. inhibition, % at 33 µM. 0.6% of 430,000 active; in the data active = inhibition mostly above about 37%, no sharp cut-off; inactive = mostly below about 20%;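 note: plate controls were negative control peptide for no effect and reference peptide for full effect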
Sa RN4220 lethal: growth inhibition of S. aureus RN4220, primary screen, OD600 | 16 h | inhibition, % (test concentration not listed) | 0.33% of 330,000 active | AID 1259311, 2017; in the data active = inhibition above about 85%;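 note: plate controls were untreated cells for no effect and reference antibiotic for full effect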
BJeLR lethal: MLPCN primary cell-based screen for lethality selective to Ras in HRASV12 cells; BJeLR (HRASV12) viability, CellTiter-Glo ATP luminescence, 48 h; inhibition, % (concentration not given with the values); 0.17% of 300,000 active; in the data active = inhibition above about 50%
MazEF act: activators of E. coli MazEF toxin-antitoxin RNase, primary screen, biochemical, fluorescence, uHTS; FAM/BHQ RNA-DNA oligo cleavage fluorescence, 5 h; activation, % at 20 µM; 0.32% of 350,000 active; AID 504720, 2011; in the data active = activation above about 50%
Target sequence (P0AE70 whole entry, looked up): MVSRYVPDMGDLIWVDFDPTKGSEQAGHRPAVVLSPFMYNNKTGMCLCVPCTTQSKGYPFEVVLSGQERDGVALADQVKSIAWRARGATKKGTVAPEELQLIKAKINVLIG
ugtP null kill: growth inhibition of ugtP-null S. aureus, primary screen, RN4220 ugtP deletion, OD600; 16 h; growth inhibition, % (no concentration beside the values); 0.54% of 330,000 active; in the data active = growth inhibition above about 68%;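 note: plate controls were untreated wells for no effect and antibiotic for full effect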
Starred values were filed as active, the others as inactive; i = inactive; nt = not tested or not shown; + = active, no number; ! = a repeat was not active. This is a sample that favours compounds with a hit; in the whole collection about 1.2% have one here.

SMILES | PriA SSB inh | Sa RN4220 lethal | BJeLR lethal | MazEF act | ugtP null kill
Cn1cccc1/C=C1\SC(=Nc2ccccc2)NC1=O | 6.3 | 3.6 | 28.7 | -7.1 | -11.6
O=C1c2ccccc2-c2onc3c(N4CCN(CCO)CC4)cc(N4CCN(C(=O)c5ccco5)CC4)c1c23 | 80.3* | nt | 15.1 | -17.9 | nt
O=C1NCCCC1C(=O)NN=Cc1cc([N+](=O)[O-])ccc1O (stereo unspecified) | 8.2 | 90.3* | nt | nt | 86.6
CCN1C(=O)/C(=C2\C=Cc3ccccc3N2CC)SC1=S | 64.1 | 2.7 | 6.6 | 33.9 | 2.1
Cc1cccc(NC(=O)/C=C/c2ccc([N+](=O)[O-])s2)c1 | 3.8 | 39.9 | 82.8* | 10.1 | 28.9
CN1CCN(CCC(=O)NN=Cc2cc([N+](=O)[O-])ccc2OC(F)F)CC1 | -14.2 | -0.8 | nt | nt | -2.3
COc1ccc(C(=O)COC(=O)c2cccnc2SC)cc1 | -3.2 | nt | -2.1 | -5.0 | nt
Cc1ccc(-n2c(Cc3cccs3)nnc2SCC(=O)Nc2ccc3c(c2)OCO3)cc1 | 61.6* | nt | nt | nt | nt
Cc1cc2cc(CN(Cc3ccc4c(c3)OCO4)C(=O)c3cnccn3)c3nnnn3c2cc1C | 39.2* | 4.5 | -6.4 | 3.0 | -0.2
Cc1ccc(C=C2C(=O)c3ccccc3C2=O)o1 | 0.1 | 3.6 | 8.2 | 91.3* | 7.7
Cc1cc(C)cc(NC(=O)COC(=O)CCCNC(=O)c2ccc(Cl)cc2)c1 | -14.4 | -3.8 | 4.6 | 4.6 | 98.7*
Cc1nnc2sc(-c3cccc(NC(=O)c4cccnc4)c3)nn12 | 6.4 | 5.3 | -9.9 | 2.6 | 10.9
CC(C)(C)CNC(=O)c1ccc(C(=O)Nc2nc(-c3ccccn3)cs2)cc1 | 40.8 | nt | nt | nt | nt
O=C(NC(=S)Nc1cccnc1Cl)c1ccc(Cl)cc1 | -8.2 | 5.0 | 2.1 | 6.1 | 87.6*
COc1ccccc1NC(=O)C1=C(C)Nc2nc(-c3cccs3)nn2C1c1ccccc1[N+](=O)[O-] (stereo unspecified) | 35.0* | nt | nt | nt | nt
CC(C(=O)NC1C(=O)N2C(C(=O)O)=C(CSc3nnnn3C)CSC12)n1cc(Br)cn1 (stereo unspecified) | -8.2 | 100.2* | -9.4 | 2.3 | 99.8*
CN1CCN(c2ccc([N+](=O)[O-])cc2C(=O)N2CCOCC2)CC1 | -26.7 | 0.2 | 4.5 | 5.2 | -1.0
CCNc1nc(NCC)nc(N(n2cnnc2)S(=O)(=O)c2ccc(C)cc2)n1 | 0.7 | 97.4* | 5.2 | 4.0 | 98.7*
CC1OC(OC2C(Oc3cc(O)c4c(c3)OC(c3ccc(O)cc3)CC4=O)OC(CO)C(O)C2O)C(O)C(O)C1O (stereo unspecified) | nt | 2.3 | nt | nt | -6.1
COc1ccc(OC)c(/C=C/c2nc3ccccc3[nH]c2=O)c1 | -2.6 | -1.8 | 7.2 | 240.5* | -10.4
O=C(Nc1cccc(-c2csc(Nc3ccc(Cl)cc3)n2)c1)c1cccc(C(F)(F)F)c1 | 5.6 | 88.9* | 5.9 | 1.7 | 76.1
O=C(Nc1ccccc1)c1ccc(CSc2ccccn2)cc1 | -0.8 | 5.7 | 13.3 | -0.8 | 14.5
COc1ccccc1NS(=O)(=O)c1ccc(N/N=C/c2ccccc2C(=O)O)c([N+](=O)[O-])c1 | i | nt | nt | nt | nt
Cc1ccc(S(=O)(=O)c2cc3c(=O)n4ccccc4nc3n(C)c2=N)cc1C | -0.6 | 0.7 | -6.1 | 7.0 | 3.4
Nc1nc(-c2ccccn2)nc2ccccc12 | 140.0* | nt | nt | nt | nt
SMILES | PriA SSB inh | Sa RN4220 lethal | BJeLR lethal | MazEF act | ugtP null kill
COc1ccc(Nc2ccc(S(=O)(=O)N3CCCCC3)cc2[N+](=O)[O-])cc1OC | 69.8* | 5.0 | 15.1 | 5.6 | 0.2
CCSc1ccccc1C(=O)N1C2CCC1CC(SC)C2 (stereo unspecified) | 7.0 | nt | nt | nt | nt
CCCC(=O)NC(=S)Nc1ccc(NC(=O)c2cccs2)cc1 | 8.3 | 2.8 | -2.2 | 3.6 | 72.4
CCCC(=O)N=c1sc2cc(Cl)cc(C)c2n1C | 6.0 | nt | nt | nt | nt
COC(=O)C1=NN(c2ccc(OC)cc2)C2C(=O)N(c3ccccc3OC)C(=O)C12 (stereo unspecified) | -16.0 | 6.3 | -8.4 | 3.3 | 7.5
COC(=O)C1=C(c2ccc(F)cc2OCc2ccccc2)CC2CCC1N2C(=O)NCc1ccc(F)cc1 (stereo unspecified) | nt | -7.8 | nt | nt | 8.0
N#CCCN1CCN(CCC#N)CC1 | 10.3 | 3.1 | 2.8 | 3.4 | 1.2
C#CCSc1cccc2cccnc12 | 1.1 | nt | nt | nt | nt
Nc1c(Cl)ncnc1N/N=C/c1ccc(O)cc1 | nt | nt | -4.3 | 4.8 | nt
CC1(C)CC(=O)C2=C(C1)c1c(ccc3ccccc13)NC2c1ccc(C(=O)O)cc1 (stereo unspecified) | -4.3 | 7.6 | 5.9 | -3.5 | -1.4
